# According to ChEMBL document CHEMBL2218924, “A broad activity screen in support of a chemogenomic map for kinase signalling research and drug discovery” (Biochem J, 2013):
# Assays:
# [1] = biological target: T1, Mitogen-activated protein kinase kinase kinase 7 (Homo sapiens) (UniProt O43318); conditions: at 1 µM
# T1 sequence (whole entry): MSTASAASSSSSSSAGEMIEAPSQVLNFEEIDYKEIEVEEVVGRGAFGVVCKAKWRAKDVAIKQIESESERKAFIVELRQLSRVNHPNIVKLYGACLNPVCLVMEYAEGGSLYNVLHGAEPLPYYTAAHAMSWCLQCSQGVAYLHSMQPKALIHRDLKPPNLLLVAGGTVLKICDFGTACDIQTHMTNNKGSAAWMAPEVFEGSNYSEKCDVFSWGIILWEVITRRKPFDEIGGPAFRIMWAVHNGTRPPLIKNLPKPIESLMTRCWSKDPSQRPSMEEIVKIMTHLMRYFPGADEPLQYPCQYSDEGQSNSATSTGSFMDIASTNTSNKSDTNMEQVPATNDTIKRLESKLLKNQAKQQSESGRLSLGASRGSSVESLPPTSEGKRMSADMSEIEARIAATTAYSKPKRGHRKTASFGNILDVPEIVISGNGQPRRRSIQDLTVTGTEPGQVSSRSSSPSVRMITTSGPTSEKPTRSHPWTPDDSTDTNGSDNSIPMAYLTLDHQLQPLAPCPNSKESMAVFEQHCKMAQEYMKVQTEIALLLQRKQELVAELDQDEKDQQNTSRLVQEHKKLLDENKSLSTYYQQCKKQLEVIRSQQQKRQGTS
# [2] = biological target: T1, Mitogen-activated protein kinase kinase kinase 7 (Homo sapiens); conditions: at 10 µM
# [3] = biological target: T2, Serine/threonine-protein kinase TAO1 (Homo sapiens) (UniProt Q7L7X3); conditions: at 1 µM
# T2 sequence (whole entry): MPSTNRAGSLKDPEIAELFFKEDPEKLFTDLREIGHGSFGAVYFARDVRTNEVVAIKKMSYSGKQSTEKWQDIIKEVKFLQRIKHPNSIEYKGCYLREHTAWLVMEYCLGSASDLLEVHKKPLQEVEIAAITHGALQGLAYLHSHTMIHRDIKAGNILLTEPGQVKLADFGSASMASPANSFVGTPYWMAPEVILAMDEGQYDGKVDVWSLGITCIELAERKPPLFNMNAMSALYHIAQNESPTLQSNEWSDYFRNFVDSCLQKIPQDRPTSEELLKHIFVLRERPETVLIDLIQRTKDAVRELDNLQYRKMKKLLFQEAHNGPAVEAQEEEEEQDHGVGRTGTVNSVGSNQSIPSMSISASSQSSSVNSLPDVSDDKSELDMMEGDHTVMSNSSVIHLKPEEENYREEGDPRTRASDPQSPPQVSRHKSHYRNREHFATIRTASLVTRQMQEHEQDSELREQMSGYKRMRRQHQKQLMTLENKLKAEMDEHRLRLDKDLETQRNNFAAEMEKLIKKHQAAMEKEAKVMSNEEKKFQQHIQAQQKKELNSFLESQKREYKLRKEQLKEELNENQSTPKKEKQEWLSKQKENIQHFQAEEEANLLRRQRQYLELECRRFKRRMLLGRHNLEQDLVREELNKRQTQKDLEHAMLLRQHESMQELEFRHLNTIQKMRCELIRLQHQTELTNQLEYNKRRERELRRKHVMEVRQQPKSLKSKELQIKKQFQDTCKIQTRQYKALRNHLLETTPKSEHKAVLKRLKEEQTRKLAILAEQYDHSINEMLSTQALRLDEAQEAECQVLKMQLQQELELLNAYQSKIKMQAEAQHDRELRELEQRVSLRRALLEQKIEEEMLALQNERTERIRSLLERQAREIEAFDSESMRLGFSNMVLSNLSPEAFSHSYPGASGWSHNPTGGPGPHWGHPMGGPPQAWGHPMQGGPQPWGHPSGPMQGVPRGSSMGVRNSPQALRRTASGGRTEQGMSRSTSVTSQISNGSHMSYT
# [4] = biological target: T2, Serine/threonine-protein kinase TAO1 (Homo sapiens); conditions: at 10 µM
# [5] = biological target: T3, Serine/threonine-protein kinase TAO2 (Homo sapiens) (UniProt Q9UL54); conditions: at 1 µM
# T3 sequence (whole entry): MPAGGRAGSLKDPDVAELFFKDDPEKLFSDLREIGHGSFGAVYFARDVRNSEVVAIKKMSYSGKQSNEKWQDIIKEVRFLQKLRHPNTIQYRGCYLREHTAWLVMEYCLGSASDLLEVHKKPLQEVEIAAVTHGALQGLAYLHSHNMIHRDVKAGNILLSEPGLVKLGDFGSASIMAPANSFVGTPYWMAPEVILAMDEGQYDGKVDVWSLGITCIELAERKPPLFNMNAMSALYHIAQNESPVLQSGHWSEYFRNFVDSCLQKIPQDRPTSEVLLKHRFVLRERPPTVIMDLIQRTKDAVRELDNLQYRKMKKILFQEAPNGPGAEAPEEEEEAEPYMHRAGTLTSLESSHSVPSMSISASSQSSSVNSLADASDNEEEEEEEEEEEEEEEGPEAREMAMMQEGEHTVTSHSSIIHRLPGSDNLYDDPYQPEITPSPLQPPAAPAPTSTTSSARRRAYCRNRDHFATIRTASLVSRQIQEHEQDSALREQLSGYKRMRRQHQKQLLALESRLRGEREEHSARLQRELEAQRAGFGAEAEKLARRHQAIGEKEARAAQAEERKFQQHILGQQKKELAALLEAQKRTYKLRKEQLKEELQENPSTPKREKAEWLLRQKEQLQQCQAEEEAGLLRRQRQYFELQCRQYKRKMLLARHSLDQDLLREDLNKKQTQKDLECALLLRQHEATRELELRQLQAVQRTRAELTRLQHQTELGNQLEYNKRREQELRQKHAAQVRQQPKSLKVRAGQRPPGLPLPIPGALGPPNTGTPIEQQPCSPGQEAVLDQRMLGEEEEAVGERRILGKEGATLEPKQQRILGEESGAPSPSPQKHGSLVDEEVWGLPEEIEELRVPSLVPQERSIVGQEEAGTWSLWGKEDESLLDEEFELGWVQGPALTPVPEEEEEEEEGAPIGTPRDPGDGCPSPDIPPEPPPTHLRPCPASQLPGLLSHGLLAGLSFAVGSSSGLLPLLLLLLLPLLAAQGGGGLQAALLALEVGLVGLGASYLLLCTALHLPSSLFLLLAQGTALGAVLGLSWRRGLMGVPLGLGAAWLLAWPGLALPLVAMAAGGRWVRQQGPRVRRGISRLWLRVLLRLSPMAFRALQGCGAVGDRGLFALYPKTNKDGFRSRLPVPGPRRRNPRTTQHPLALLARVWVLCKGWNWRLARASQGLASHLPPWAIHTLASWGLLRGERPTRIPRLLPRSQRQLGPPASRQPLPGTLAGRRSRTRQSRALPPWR
# [6] = biological target: T3, Serine/threonine-protein kinase TAO2 (Homo sapiens); conditions: at 10 µM
# [7] = biological target: T4, Serine/threonine-protein kinase TAO3 (Homo sapiens) (UniProt Q9H2K8); conditions: at 1 µM
# T4 sequence (whole entry): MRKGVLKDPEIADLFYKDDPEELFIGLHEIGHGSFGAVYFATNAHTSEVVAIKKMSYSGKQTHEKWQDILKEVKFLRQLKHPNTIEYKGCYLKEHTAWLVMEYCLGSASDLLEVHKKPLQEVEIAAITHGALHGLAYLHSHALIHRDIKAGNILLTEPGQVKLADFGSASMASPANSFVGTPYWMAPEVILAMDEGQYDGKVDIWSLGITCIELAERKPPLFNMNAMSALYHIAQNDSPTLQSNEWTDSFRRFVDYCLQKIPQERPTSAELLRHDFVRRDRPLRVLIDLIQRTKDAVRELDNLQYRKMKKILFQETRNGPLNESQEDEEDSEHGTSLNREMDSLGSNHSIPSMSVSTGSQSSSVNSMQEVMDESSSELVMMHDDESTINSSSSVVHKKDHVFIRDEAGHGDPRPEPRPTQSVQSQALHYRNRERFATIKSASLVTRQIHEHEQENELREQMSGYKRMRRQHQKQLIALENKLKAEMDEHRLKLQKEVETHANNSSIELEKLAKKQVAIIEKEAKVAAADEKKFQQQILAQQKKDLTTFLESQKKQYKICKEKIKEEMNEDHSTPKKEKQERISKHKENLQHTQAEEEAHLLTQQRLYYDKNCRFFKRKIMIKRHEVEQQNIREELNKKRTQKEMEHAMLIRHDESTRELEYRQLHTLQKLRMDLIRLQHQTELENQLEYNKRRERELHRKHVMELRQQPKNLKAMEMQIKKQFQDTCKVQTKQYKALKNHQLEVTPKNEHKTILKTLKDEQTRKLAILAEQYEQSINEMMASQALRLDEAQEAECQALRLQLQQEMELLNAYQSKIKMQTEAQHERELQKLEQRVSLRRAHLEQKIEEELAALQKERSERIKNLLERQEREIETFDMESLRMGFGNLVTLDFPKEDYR
# [8] = biological target: T4, Serine/threonine-protein kinase TAO3 (Homo sapiens); conditions: at 10 µM
# [9] = biological target: T5, Serine/threonine-protein kinase TBK1 (Homo sapiens) (UniProt Q9UHD2); conditions: at 1 µM
# T5 sequence (whole entry): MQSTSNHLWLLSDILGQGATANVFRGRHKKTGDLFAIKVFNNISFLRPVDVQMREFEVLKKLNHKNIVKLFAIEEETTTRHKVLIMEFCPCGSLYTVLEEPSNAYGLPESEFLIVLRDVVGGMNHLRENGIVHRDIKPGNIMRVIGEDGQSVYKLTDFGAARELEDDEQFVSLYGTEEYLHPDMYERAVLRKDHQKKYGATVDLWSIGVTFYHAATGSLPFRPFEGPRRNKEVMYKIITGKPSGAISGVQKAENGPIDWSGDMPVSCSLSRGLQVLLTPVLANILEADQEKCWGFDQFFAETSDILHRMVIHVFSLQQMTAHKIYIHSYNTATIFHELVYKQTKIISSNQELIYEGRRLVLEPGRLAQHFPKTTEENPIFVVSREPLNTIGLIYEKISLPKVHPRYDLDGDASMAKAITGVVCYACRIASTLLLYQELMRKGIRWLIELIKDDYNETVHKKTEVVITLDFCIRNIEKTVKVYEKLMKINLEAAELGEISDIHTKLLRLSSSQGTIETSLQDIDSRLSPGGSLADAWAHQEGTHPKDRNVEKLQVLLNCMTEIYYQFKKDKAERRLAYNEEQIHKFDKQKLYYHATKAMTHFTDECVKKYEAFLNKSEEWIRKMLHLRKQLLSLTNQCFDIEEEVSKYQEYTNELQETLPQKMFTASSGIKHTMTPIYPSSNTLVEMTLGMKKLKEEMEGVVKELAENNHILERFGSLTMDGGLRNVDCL
compound,measurement,setting,value
Oc1c2ccccc2c2c3c(cccc13)N=N2,residual activity,[1],41%
same,residual activity,[2],19%
same,residual activity,[3],69%
same,residual activity,[4],25%
same,residual activity,[5],101%
same,residual activity,[6],69%
same,residual activity,[7],69%
same,residual activity,[8],27%
same,residual activity,[9],35%
